Screening data from PubChem.
Luc counter = Kinase-Glo luciferase inhibition (counter-screen). 200,000 tested, 0.28% active. Q27757. Potency, µM (titrated, usually from 38.3 µM), inactives show at the top dose activity change, negative = inhibition, usual class: inhibitors. Kinase-Glo luciferase, ATP luminescence, 8 min; also: % is scaled to controls: 0 for no effect and ±100 for the full control effect; nearly all actives have a fitted effect of over 60% in size
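Inhibition of Kinase-Glo luciferase light generation was assessed at 10 uM ATP in pH 7.2 imidazole buffer, with luminescence measured after eight minutes at ambient temperature.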
FLuc counter = firefly luciferase modulation, counter-screen for miR-21 project; P08659; purified FLuc, Km substrates, luminescence inhibition; Potency, µM (highest dose often 57.5 µM), for the others: at the top dose activity change, negative = inhibition, hits mostly inhibitors; 360,000 tested, 6.9% active;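 also: plate controls were vehicle for no effect and reference inhibitor for full effect; nearly all actives have a fitted effect of over 55% in size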
Target sequence (P08659 whole entry, looked up): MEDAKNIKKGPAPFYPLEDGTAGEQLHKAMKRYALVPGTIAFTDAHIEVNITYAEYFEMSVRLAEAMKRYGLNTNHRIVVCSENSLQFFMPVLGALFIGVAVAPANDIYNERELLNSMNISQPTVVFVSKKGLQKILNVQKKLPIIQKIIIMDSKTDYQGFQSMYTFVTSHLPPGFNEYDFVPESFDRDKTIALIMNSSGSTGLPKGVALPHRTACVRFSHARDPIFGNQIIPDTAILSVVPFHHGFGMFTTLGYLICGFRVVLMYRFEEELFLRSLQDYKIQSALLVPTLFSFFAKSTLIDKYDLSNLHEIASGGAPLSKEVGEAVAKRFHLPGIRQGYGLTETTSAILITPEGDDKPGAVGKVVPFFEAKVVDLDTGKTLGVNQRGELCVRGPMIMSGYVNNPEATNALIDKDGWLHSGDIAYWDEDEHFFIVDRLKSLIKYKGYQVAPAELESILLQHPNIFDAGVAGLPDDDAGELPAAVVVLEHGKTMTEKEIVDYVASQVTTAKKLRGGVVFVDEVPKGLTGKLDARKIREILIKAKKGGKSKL
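Biochemical qHTS of compounds, final roughly 60 µM downward over six points, against 10 nM purified firefly luciferase using Km concentrations of substrates (10 uM D-luciferin, 10 uM ATP) in Tris acetate pH 7.5 buffer; luminescence output.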
Rab9 prom act = Rab9 promoter activation. Huh7 Rab9 promoter-luciferase reporter, luminescence, 24 h. 320,000 tested, 2.8% active. Potency, µM (highest dose often 9.22 µM), for inactives: at the highest dose activation, negative = inhibition, most hits filed as activators; also: % of control where 0% means no effect; nearly all actives have a fitted effect of over 60% in size
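Stable Rab9-luc Huh7, 1500 cells/well, 2 h settle; cmpd in DMSO, 24 h, 37 °C/5% CO2; luciferase reagent 10 min RT; luminescence.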
SMN2 splice up = enhancers of SMN2 splice variant expression; Potency, µM (doses to about 46.1 µM), for inactives: at the top dose activity change, positive = activation, most hits filed as activators; 210,000 tested, 2.8% active; AID 1458; HEK293 SMN2-luciferase splicing reporter, luminescence, 30-36 h; also: % of control where 0% means no effect; nearly all actives have a fitted effect of over 55% in size
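HEK293 cells carry an SMN2 minigene-luciferase reporter in which exon 7 inclusion puts luciferase in frame. Cells were seeded at 2000 cells/well, attached for 10-12 hours, then exposed to compounds for 30-36 hours at 37C before ONE-Glo luminescence.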
ELG1 genotox = genotoxicity induction in ELG1-luciferase HEK293T cells; Potency, µM (highest dose often 46 µM), for inactives: at the highest dose activity change, positive = activation, most hits filed as activators; AID 504466; HEK293T ELG1-luciferase reporter, luminescence, 16 h; 330,000 tested, 1.3% active; also: % of control where 0% means no effect; nearly all actives have a fitted effect of over 60% in size
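After overnight (16 hr) compound treatment at 37 °C, ELG1-luciferase HEK293T cells were lysed with ONE-Glo; luminescence quantified 30 min later at room temperature.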
NPC1 promoter act = NPC1 promoter activation; AID 485313; Huh7 NPC1 promoter luciferase reporter, 24 h; 320,000 tested, 2.4% active; Potency, µM (highest dose often 9.22 µM), for inactives: at the top dose activation, most hits filed as activators; also: % of control where 0% means no effect; nearly all actives have a fitted effect of over 60% in size
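Luminescence read-out of NPC1 promoter-driven luciferase in stably transfected Huh7 cells; compounds delivered in DMSO and left 24 h at 37C, 5% CO2, qHTS titration format.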
Active calls of the source: *; [ ] = another dose, or the depositor's remark. Sampled rows, rich in hits. Any-hit rate of the full collection: about 7.4%. Calls follow the shape of the dose curve; as a rule, active = well fitted curve in the direction sought with a large enough effect; inconclusive = small, poorly fitted or top-dose-only effect, or another doubt; inactive = no such curve, though single readings can be large; an effect the other way counts as inactive or inconclusive. Potency is read from the fitted curve at half-maximal effect.

Screening O=C1CCCc2nc(N3CCc4ccccc43)ncc21 returned Luc counter inconclusive, FLuc counter 2.7µM*, Rab9 prom act 1.6µM*, SMN2 splice up 13µM*, ELG1 genotox 3.3µM* and NPC1 promoter act 3.2µM*.
N#Cc1ccccc1NC(=O)c1ccc(-c2ccccc2Cl)o1 was read as Luc counter 1%, FLuc counter inconclusive, Rab9 prom act inconclusive, SMN2 splice up inconclusive, ELG1 genotox inconclusive and NPC1 promoter act 4µM*.
Cc1cc2n(n1)C(c1ccccc1)Nc1ccccc1-2 (stereo not given) was read as Luc counter -3%, FLuc counter 4%, Rab9 prom act -6%, SMN2 splice up -25%, ELG1 genotox 7% and NPC1 promoter act 2%.
Screening COc1cc(OC)cc(-c2cc3nc(C)c(CCC(=O)O)c(C)n3n2)c1 returned Luc counter -5%, FLuc counter 15µM*, Rab9 prom act -14%, SMN2 splice up -36%, ELG1 genotox -11% and NPC1 promoter act -15%.
Screening Cc1cc(C)cc(NC(=O)c2cc(S(=O)(=O)N3CCC(C)CC3)cn2C)c1 returned FLuc counter -3%.
COn1c(-c2ccc(Cl)cc2)nc2ccc(Cl)cc21 was read as Luc counter -2%, FLuc counter 9.5µM*, Rab9 prom act inconclusive, SMN2 splice up 13%, ELG1 genotox 10% and NPC1 promoter act 30%.
`CN(c1cccc(NC(=O)Nc2cccc(Cl)c2)c1)S(C)(=O)=O` gave Luc counter 0%, FLuc counter 17µM*, Rab9 prom act -1%, SMN2 splice up -30%, ELG1 genotox 0% and NPC1 promoter act 15%.
`OC(CN1CCNCC1)Cn1c2ccc(Br)cc2c2cc(Br)ccc21` (stereo not given) gave Luc counter 3% and SMN2 splice up -6%.
O=C1c2ccccc2C(=O)N1c1cccc(-c2nc3ccccc3o2)c1 was read as Luc counter 5%, FLuc counter 0%, Rab9 prom act -4%, SMN2 splice up -19%, ELG1 genotox -1% and NPC1 promoter act 3%.
`Fc1ccc(COc2ccc(-c3nnco3)cc2)c(Cl)c1` gave FLuc counter inconclusive, Rab9 prom act inconclusive, ELG1 genotox 25% and NPC1 promoter act 25%.
Screening CCOc1ccc(S(=O)(=O)Nc2cccc(-c3ccc(N4CCC(C)CC4)nn3)c2)cc1 returned FLuc counter 2.7µM*.
CCOc1ccc(NC(=O)N(Cc2cn(CC)c3ccccc23)C2CCCCCC2)cc1 was read as FLuc counter -14% and SMN2 splice up inconclusive.
`CSc1ccccc1C(=O)Nc1cc(C)cc(C)c1` gave Luc counter -11%, FLuc counter inconclusive, Rab9 prom act -2%, SMN2 splice up -19%, ELG1 genotox 0% and NPC1 promoter act -1%.
`CCOc1ccc(N/C(C)=C/C(=O)c2ccc(C)o2)cc1` gave Luc counter -4%, FLuc counter 6µM*, Rab9 prom act inconclusive, SMN2 splice up -7%, ELG1 genotox inconclusive and NPC1 promoter act inconclusive.
For Cn1c(=O)c2c(nc(SCC(=O)Nc3ccc(F)cc3)n2Cc2ccccc2F)n(C)c1=O the results were FLuc counter -6% and SMN2 splice up 4%.
Screening O=C(Nc1ccc(F)cc1)c1ccc(Cn2nc(N3CCN(c4ccccc4)CC3)ccc2=O)o1 returned FLuc counter 8%.
`Fc1ccc2c(c1)-c1nc(-c3ccccc3)cc(-c3ccccc3)c1CO2` gave FLuc counter 1% and SMN2 splice up 1%.
For C=CCOC(=O)C1=C(C)NC(=O)NC1c1ccc2c(c1)OCO2 (stereo not given) the results were FLuc counter 5%, Rab9 prom act -5%, ELG1 genotox 2% and NPC1 promoter act -2%.
`CCCCNC(=O)CSc1nc2ccccc2nc1Cc1ccc(Cl)cc1` gave FLuc counter -1%.
`COc1cccc(Cn2c(CNS(=O)(=O)c3ccc(F)c(Cl)c3)nc3cccnc32)c1` gave FLuc counter 1%.
For O=C(c1cccs1)N1CCc2ccccc21 the results were Luc counter -15%, FLuc counter 27µM*, Rab9 prom act inconclusive, SMN2 splice up 14µM*, ELG1 genotox inconclusive and NPC1 promoter act inconclusive.
Cc1nnc(SCC(=O)Nc2ccc(-c3nc4ccccc4s3)cc2)s1 was read as Luc counter -20%, FLuc counter 0.27µM*, Rab9 prom act 0.35µM*, SMN2 splice up 1.3µM*, ELG1 genotox 2.1µM* and NPC1 promoter act 0.79µM*.
`C/C(=N\NC(=O)c1cccnc1)c1ccc(Br)cc1` gave FLuc counter inconclusive, Rab9 prom act 6%, ELG1 genotox 10% and NPC1 promoter act 17%.
`Cn1c(C(C#N)C(=O)Cc2cccc3ccccc23)nc2ccccc21` (stereo not given) gave Luc counter 5%, FLuc counter -1%, Rab9 prom act -6%, SMN2 splice up -9%, ELG1 genotox -9% and NPC1 promoter act -5%.
O=C(O)C[C@H](NC(=O)CP(=O)(O)O)C(=O)O.[NH-][C@@H]1CCCC[C@@H]1[NH-].[Pt] was read as Luc counter -4%[7.66 µM] and SMN2 splice up 2.5µM*.
Cc1ccc(-c2nc3cccnc3s2)cc1NS(=O)(=O)c1cccs1 was read as FLuc counter 27µM*, Rab9 prom act 15%, ELG1 genotox 10% and NPC1 promoter act 10%.
CCOc1ccc2oc(C(=O)NC(C)(C)CC)c(C)c2c1 was read as Luc counter -1%, FLuc counter 17µM*, Rab9 prom act 2.5µM*, SMN2 splice up inconclusive, ELG1 genotox inconclusive and NPC1 promoter act inconclusive.
For Cc1ccc(-c2cn(-c3cccc(Cl)c3)c(S(=O)(=O)CC(=O)Nc3ccccc3F)n2)cc1 the results were FLuc counter inconclusive and SMN2 splice up 13µM*.
Screening COC(=O)[C@H]1[C@@H]2C[C@H]3c4[nH]c5ccccc5c4CCN3C[C@@H]2CC[C@@H]1O returned Luc counter -2%.
`Cc1ccc(Sc2ccc(N3CCCC(C(=O)Nc4ccc(F)c(Cl)c4)C3)nn2)cc1` (stereo not given) gave FLuc counter -5% and SMN2 splice up 3%.
Screening O=C(Nc1ccc2c(c1)OCO2)Nc1ccc(F)cc1F returned FLuc counter 6µM*, Rab9 prom act 1.4µM*, ELG1 genotox inconclusive and NPC1 promoter act 1.4µM*.
